Measurements from PubChem BioAssay (Tox21).
Where “and” joins values, the source holds several entries; their conditions need not be identical. Equal values may be shown once. Inconclusive results are not listed. Where a call stands in place of a potency, no number is given. More than one record can exist for a structure, and the calls need not agree. Calls of active or inactive are those of the source. Calls follow the shape of the dose curve; as a rule, active = well fitted curve in the direction sought with a large enough effect in the repeat runs; inconclusive = weak or mixed curves; inactive = no such curve, though single readings can be large; an effect the other way counts as inactive or inconclusive.

What was measured:
[1] = qHTS RealTime-Glo MT Cell Viability Assay in HEK293 cells - 40 hour (AID 1224874); settings: RealTime-Glo luminescence; max response: stronger effect = lower value; also: nearly all actives have a fitted effect of over 50% in size; also: potency is read from the fitted curve at half-maximal effect
Procedure, shortened: (§1)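 Cells were seeded together with NanoLuc luciferase and a prosubstrate that viable cells reduce to a luciferase substrate. After a 5 h incubation at 37 C/5% CO2, compounds were added and luminescence was measured repeatedly during 40 h of treatment.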

[2] = A CellTox Green Cytotoxicity Assay to monitor cytotoxicity in HEK293 cells - 24 hour (AID 1224875); also: series mostly up to about 77 µM; nearly all actives have a fitted effect of over 45% in size
Procedure, shortened: (§2)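 Nonlytic real-time cytotoxicity: HEK293 + CellTox Green reagent plated, 5 h preincubation, pintool compound addition (23 nL in DMSO), 37 C for 40 h, fluorescence measured at successive time points.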

[3] = A CellTox Green Cytotoxicity Assay to monitor cytotoxicity in HepG2 cells - 16 hour (AID 1224876); also: nearly all actives have a fitted effect of over 45% in size
Procedure, shortened: (§3)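 Read-out is fluorescence of a cyanine dye excluded from live cells that stains DNA of dead HepG2 cells, with signal proportional to cytotoxicity. Plates were read at 0, 8, 16, 24, 32 and 40 h after compound addition.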

[4] = qHTS RealTime-Glo MT Cell Viability Assay in HepG2 cells - 32 hour (AID 1224877); also: nearly all actives have a fitted effect of over 55% in size
Procedure, shortened: (§4)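 Cells + NanoLuc/prosubstrate dispensed (600 cells/well) → 5 h at 37 C/5% CO2 → compounds in DMSO transferred → 40 h incubation at 37 C, luminescence read at 0, 8, 16, 24, 32, 40 h.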

[5] = A CellTox Green Cytotoxicity Assay to monitor cytotoxicity in HepG2 cells - 24 hour (AID 1224878); also: nearly all actives have a fitted effect of over 45% in size; also: potency is read from the fitted curve at half-maximal effect
Procedure, shortened: as §3

[6] = A CellTox Green Cytotoxicity Assay to monitor cytotoxicity in HepG2 cells - 40 hour (AID 1224879); also: nearly all actives have a fitted effect of over 40% in size; also: potency is read from the fitted curve at half-maximal effect
Procedure, shortened: as §3

[7] = qHTS RealTime-Glo MT Cell Viability Assay in HEK293 cells - 0 hour (AID 1224880); also: top concentration of the series differs between compounds; nearly all actives have a fitted effect of over 45% in size
Procedure, shortened: as §1

[8] = A CellTox Green Cytotoxicity Assay to monitor cytotoxicity in HEK293 cells - 32 hour (AID 1224881); also: nearly all actives have a fitted effect of over 40% in size
Procedure, shortened: as §2

[9] = A CellTox Green Cytotoxicity Assay to monitor cytotoxicity in HepG2 cells - 0 hour (AID 1224882); also: nearly all actives have a fitted effect of over 35% in size
Procedure, shortened: as §3

[10] = A CellTox Green Cytotoxicity Assay to monitor cytotoxicity in HEK293 cells - 8 hour (AID 1224884); also: nearly all actives have a fitted effect of over 35% in size
Procedure, shortened: as §2

[11] = qHTS RealTime-Glo MT Cell Viability Assay in HepG2 cells - 16 hour (AID 1224885); also: nearly all actives have a fitted effect of over 50% in size
Procedure, shortened: as §4

[12] = qHTS RealTime-Glo MT Cell Viability Assay in HEK293 cells - 24 hour (AID 1224886); also: nearly all actives have a fitted effect of over 50% in size; also: potency is read from the fitted curve at half-maximal effect
Procedure, shortened: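 Tox21 10K qHTS, HEK293, 600 cells/well, RealTime-Glo reagent co-dispensed with cells; 5 h preincubation, compound by pintool, 37 C, luminescence at 0–40 h.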

[13] = qHTS RealTime-Glo MT Cell Viability Assay in HEK293 cells - 8 hour (AID 1224887); also: top concentration of the series differs between compounds; nearly all actives have a fitted effect of over 50% in size
Procedure, shortened: as §1

[14] = qHTS RealTime-Glo MT Cell Viability Assay in HepG2 cells - 0 hour (AID 1224889); also: nearly all actives have a fitted effect of over 50% in size
Procedure, shortened: as §4

[15] = A CellTox Green Cytotoxicity Assay to monitor cytotoxicity in HepG2 cells - 8 hour (AID 1224890); also: nearly all actives have a fitted effect of over 45% in size
Procedure, shortened: as §3

[16] = qHTS assay to identify small molecule antagonists of the androgen receptor (AR) signaling pathway using the MDA cell line in the presence of 0.5 nM R1881 - cell viability counter screen (AID 1259242); also: nearly all actives have a fitted effect of over 45% in size
Procedure, shortened: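 Counter screen for cytotoxicity run in the same wells as the AR antagonist reporter screen: MDA-kb2 cells were treated 16 hr with test compounds and 0.5 nM R1881, then live-cell protease activity was measured by fluorescence.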

[17] = A CellTox Green Cytotoxicity Assay to monitor cytotoxicity in HEK293 cells - 16 hour (AID 1224888); also: nearly all actives have a fitted effect of over 35% in size
Procedure, shortened: as §2

[18] = qHTS assay to identify small molecule antagonists of the estrogen receptor alpha (ER-alpha) signaling pathway using the BG1 cell line in the presence of 0.1 nM 17-beta-estradiol - cell viability counter screen (AID 1259241); also: nearly all actives have a fitted effect of over 40% in size
Procedure, shortened: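 Following 5 days in phenol red-free medium with charcoal-stripped serum, VM7Luc4E2 cells received test compounds alongside 0.1 nM 17beta-estradiol (final) at 37C for 22 hr. Live cells were then quantified via protease-substrate fluorescence.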

[19] = A CellTox Green Cytotoxicity Assay to monitor cytotoxicity in HepG2 cells - 32 hour (AID 1224883); also: nearly all actives have a fitted effect of over 50% in size
Procedure, shortened: as §3

| SMILES | max response [1] | Potency [2] | Potency [3] | outcome [4] | Potency [5] | Potency [6] | outcome [7] | Potency [8] | Potency [9] | Potency [10] | outcome [11] | Potency [12] | outcome [13] | outcome [14] | Potency [15] | outcome [16] | Potency [1] | Potency [17] | Potency [18] | Potency [19] |
| --- | --- | --- | --- | --- | --- | --- | --- | --- | --- | --- | --- | --- | --- | --- | --- | --- | --- | --- | --- | --- |
| CCC[N+](=O)[O-] | 7.7% (inactive) | inactive | inactive | inactive | 24.1 µM (active) and inactive | 24.1 µM (active) and inactive | inactive | inactive | inactive | inactive | inactive | inactive | inactive | inactive | inactive | inactive | – | – | – | – |
| COc1ccc2c3c1O[C@H]1[C@@H](O)C=C[C@H]4[C@@H](C2)N(C)CC[C@@]341 | 0.391% (inactive) | inactive | inactive | inactive | inactive | 30.4 µM (active) and inactive | – | inactive | inactive | inactive | – | 48.2 µM (active) and inactive | inactive | inactive | – | inactive | 24.2 µM (active) | inactive | inactive | – |
| COP(N)(=O)SC (stereo not drawn) | -1.86% (inactive) and 15.3% (inactive) | inactive | inactive | inactive | inactive | inactive | inactive | inactive | inactive | inactive | inactive | inactive | inactive | inactive | – | inactive | – | – | inactive | – |
| ClCc1cccnc1 | 2.33% (inactive) and -1.14% (inactive) | inactive | inactive | inactive | inactive | inactive | inactive | inactive | inactive | inactive | inactive | inactive | inactive | inactive | – | inactive | – | – | inactive | – |
| CCC12COCN1COC2 | 1.37% (inactive) and 3.08% (inactive) | inactive | inactive | inactive | inactive | inactive | inactive | inactive | inactive | inactive | inactive | inactive | inactive | inactive | inactive | inactive | – | inactive | inactive | inactive |
| Nc1ccc(Cc2ccc(N)cc2)cc1 | -10.2% (inactive) | inactive | inactive | inactive | inactive | inactive | inactive | inactive | inactive | inactive | inactive | inactive | inactive | inactive | inactive | inactive | – | inactive | inactive | – |
| CC(Br)C(=O)O (stereo not drawn) | 0.901% (inactive) and -24.8% (inactive) | inactive | inactive | inactive | inactive | inactive | inactive | inactive | inactive | inactive | inactive | inactive | inactive | inactive | – | inactive | – | – | inactive | inactive |
| COC(=O)c1ccccc1N | 1.4% (inactive) and 10.1% (inactive) | inactive | inactive | inactive | inactive | inactive | inactive | inactive | inactive | inactive | inactive | inactive | inactive | inactive | – | inactive | – | inactive | inactive | inactive |
| CC(C)OC(=O)Nc1ccccc1 | 1.67% (inactive) and 0.253% (inactive) | inactive | inactive | inactive | inactive | inactive | inactive | inactive | inactive | inactive | inactive | inactive | inactive | inactive | – | inactive | – | inactive | inactive | – |
| CCN(CC)CCO | 2.53% (inactive) and -12.7% (inactive) | inactive | inactive | inactive | inactive | inactive | – | inactive | inactive | inactive | inactive | inactive | inactive | inactive | – | inactive | – | inactive | inactive | inactive |
| C#CC(C)(C)NC(=O)c1cc(Cl)cc(Cl)c1 | -9.66% (inactive) | inactive | inactive | inactive | inactive | inactive | – | inactive | inactive | inactive | inactive | inactive | inactive | inactive | inactive | inactive | – | – | inactive | inactive |
| O=[N+]([O-])c1ccccc1 | 6.12% (inactive) and 17.8% (inactive) | inactive | inactive | inactive | inactive | inactive | – | inactive | inactive | inactive | – | inactive | inactive | inactive | – | inactive | – | – | inactive | inactive |
| NCC(O)c1ccc(O)cc1 (stereo not drawn) | -6.22% (inactive) and 3.7% (inactive) | inactive | inactive | – | inactive | inactive | inactive | inactive | inactive | inactive | inactive | inactive | inactive | inactive | inactive | inactive | – | – | inactive | inactive |
| Cc1cc(Cl)ccc1O | 4.2% (inactive) and 2.39% (inactive) | inactive | inactive | – | inactive | inactive | inactive | inactive | inactive | inactive | inactive | inactive | inactive | inactive | – | inactive | – | inactive | inactive | inactive |
| Cc1cc(-c2cc(C)c(N)c(C)c2)cc(C)c1N | -25.8% (inactive) and -12.6% (inactive) | inactive | inactive | – | inactive | inactive | inactive | inactive | inactive | inactive | inactive | inactive | inactive | inactive | – | inactive | – | inactive | inactive | inactive |
